Data as given in PubChem BioAssay (NCATS).
Results filed as inconclusive are left out. Values without a mark were called inactive. The call rests on the fitted dose curve; in most records, active means well fitted cell-killing curve with a large enough effect; inconclusive means small, poorly fitted or top-dose-only effect, or effect the other way; inactive means flat fitted curve, though single readings scatter. *1 amine or outer side, *2 acyl side, *3 side chain or, on linkers, in order; H or OH if unused. Where a SMILES comes first, the peptide text is derived from it. [ ]: non-standard residue; d: D form. The star is where a group is joined. ξ: configuration not given here. X9 = CCC(C)(N*)C(=O)C1CC[C@@H](C(=O)N[C@@H](Cc2ccccc2)C(=O)NCC(=O)O)N1; X8 = O=C([C@@H]1CC(O)CN1[*:1])[*:2]; aIle = CC[C@@H](C)[C@H](N)C(=O)O; Thr(3ξ) = CC(O)[C@H](N)C(=O)O; ξIva = CCC(C)(N)C(=O)O; Aib = CC(C)(N)C(=O)O

These compounds were tested on SKOV3 (assay: Primary qHTS to identify gynecologic anti-cancer compounds using libraries of approved drugs and bioactive compounds (AID 1345084; further: nearly all actives have a fitted effect of over 55% in size)). Conditions: Gynecologic cancer cell panel viability, ATPlite luminescence, 48 h; series mostly up to 57.5 µM; activity change, negative = cytotoxicity: at the top concentration.
Summary of the method: (§1)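 Cell viability after 48 h drug treatment, ATPlite luminescence readout; five doses.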
On the % scale 0 is the no-effect control and ±100 the full control effect.

Structure (SMILES)	activity change, negative = cytotoxicity
O=C(C[C@@H]1C(C(=O)O)=CO[C@@H](O[C@@H]2O[C@H](CO)[C@@H](O)[C@H](O)[C@H]2O)/C1=C\CO)OCCc1ccc(O)cc1	-2.03% [at 25.3 µM]
CC(C)(CC(=O)N1CCCC1)NCC(=O)N1C[C@@H](F)C[C@H]1C#N	6.71%
CC1(C)CC[C@]2(C(=O)O)[C@H](O)C[C@]3(C)C(=CCC4[C@@]5(C)CC[C@H](O[C@@H]6OC[C@@H](O)[C@H](O)[C@H]6O)[C@@](C)(C(=O)O)C5CC[C@]43C)[C@@H]2C1 (stereo partly specified)	0% [at 25.3 µM]
CN1CCc2cc(Cl)c(O)cc2[C@@H](c2cccc3c2OCC3)C1	0.339%
CCc1nnc(NS(=O)(=O)c2ccc(NC(=S)NC(=O)/C=C/c3ccc(F)cc3)cc2)s1	37%
COc1c2cc(c(O)c1OC)CCCCC(O)CCc1ccc(O)c-2c1 (stereo unspecified)	-10.2% [at 38.5 µM]
C/C(=C\C1CCC(C)C2CCC3(C)OC123)C(=O)O (stereo unspecified)	20.3%
CCCC/C=C\CCCCCc1cc(=O)c2ccccc2n1C	8.06% [at 38.5 µM]
CC1OC(O[C@@H]2[C@@H](O)[C@H](OC(=O)[C@]34CCC(C)(C)C[C@H]3C3=CCC5[C@@]6(C)CC[C@H](O[C@@H]7O[C@H](C(=O)O)[C@@H](O)[C@H](O[C@@H]8OC[C@@H](O)[C@H](O)[C@H]8O)[C@H]7O[C@@H]7O[C@H](CO)[C@H](O)[C@H](O)[C@H]7O)[C@@](C)(C=O)C6CC[C@@]5(C)[C@]3(C)C[C@H]4O)O[C@H](C)[C@@H]2OC2OC(C)C(OC3OCC(O)C(O)C3O)C(O)C2O)C(O)C(O)C1O (stereo partly specified)	-2.08% [at 6.55 µM]
COc1ccnc(CCc2nc3ncccc3[nH]2)c1	-22.9%
CCC(C)C(=O)O[C@H]1C[C@](C)(O)[C@]23OC(C)(C)[C@H](C[C@H](OC(=O)c4ccccc4)[C@]2(COC(C)=O)[C@H]1OC(=O)C(C)CC)[C@H]3OC(C)=O (stereo partly specified)	-0.8% [at 25.3 µM]
C[C@@H]1O[C@@H](O[C@H]2[C@@H]3C=CO[C@@H](O[C@@H]4O[C@H](CO)[C@@H](O)[C@H](O)[C@H]4O)[C@@H]3[C@@]3(CO)O[C@@H]23)[C@H](OC(=O)/C=C/c2ccc(O)cc2)[C@H](O)[C@H]1O	0.807% [at 25.3 µM]
CC(=O)c1ccc(O[C@@H]2O[C@H](CO[C@@H]3OC[C@@H](O)[C@H](O)[C@H]3O)[C@@H](O)[C@H](O)[C@H]2O)cc1	-1.57% [at 25.3 µM]

The compounds below were run on Tov-21-G in the same assay as above. Conditions: Gynecologic cancer cell panel viability, ATPlite luminescence, 48 h; series mostly up to 57.5 µM; activity change, negative = cytotoxicity: at the top concentration.
Summary of the method: as §1

Structure (SMILES)	activity change, negative = cytotoxicity
CCC1(O)CC2c3cc(OC)c(OC)cc3CCN2CC1CC(C)C (stereo unspecified)	3.22%
CC1=CC(=O)CC(C)(C)C1CO[C@@H]1O[C@H](CO)[C@@H](O)[C@H](O)[C@H]1O (stereo partly specified)	8.02% [at 38.5 µM]
C=C1CCC2(OC1)OC1CC3C4CC=C5CC(O)CC(O[C@@H]6OC[C@H](OC(=O)C(O)C(C)CC)[C@H](O)[C@H]6O[C@@H]6O[C@@H](C)[C@H](O)[C@@H](O)[C@H]6O)C5(C)C4CCC3(C)C1C2C (stereo partly specified)	15.3% [at 11.6 µM]
CC(O)C/C=C/C=C/C(=O)OC1C=C2COC(=O)C2(O)C2(C)CCCC(C)(C)C12 (stereo unspecified)	-5.58% [at 38.5 µM]
N[C@@H](CC(=O)Nc1ccc(Oc2cc(F)c(F)cc2Br)cc1)C(=O)O	14.1%
COc1ccc(CC(=O)NCc2ccccc2-c2ccccc2C(=O)NCCc2cccnc2)cc1	1.38%
CC1OC(OC2C(OC(=O)[C@]34CCC(C)(C)C[C@H]3C3=CCC5[C@@]6(C)CC[C@H](OC7OC(C(=O)O)C(O)C(O)C7O)C(C)(C)C6CC[C@@]5(C)[C@]3(C)CC4O)OC(CO)C2O)C(O)C(O)C1OC1OCC(O)C(O)C1O (stereo partly specified)	5.56% [at 11.6 µM]
C=C1CC/C=C(/CO)C(=O)C[C@@H]2[C@@H]1C[C@@]2(C)COC(C)=O	-1.36%
O=C(OC[C@H]1O[C@H](O[C@]2(CO)O[C@H](CO)[C@@H](O)[C@@H]2O)[C@H](O)[C@@H](O)[C@@H]1O)c1ccc(O)cc1	16.9% [at 25.3 µM]
C=CCC/C=C/C#CCCCCCCCC[C@H]1C(=O)O[C@H](C)[C@@H]1O	4.25% [at 38.5 µM]
COc1cc2c(cc1O)CC(O)(CO)C(CO)C2c1ccc(OC2OC(CO)C(O)C(O)C2O)c(OC)c1 (stereo unspecified)	-1.37% [at 25.3 µM]
C=C1[C@H]2CCC3[C@]4(C)CCC[C@@](C)(C(=O)O)C4CC[C@]3(C2)[C@H]1OC(C)=O (stereo partly specified)	7.05% [at 38.5 µM]
CC[C@@H](C)[C@H](NC(=O)C(C)(C)NC(=O)[C@H](CCC(N)=O)NC(=O)C(C)(CC)NC(=O)[C@H](Cc1c[nH]c2ccccc12)NC(C)=O)C(=O)N[C@H](C(=O)NC(C)(C)C(=O)N[C@@H](CC(C)C)C(=O)NC(C)(C)C(=O)N1CCC[C@H]1C(=O)N[C@@H](CCC(N)=O)C(=O)NC(C)(C)C(=O)N1CC(O)C[C@H]1C(=O)NC(C)(CC)C(=O)C1CC[C@@H](C(=O)N[C@@H](Cc2ccccc2)C(=O)NCC(=O)O)N1)C(C)O (stereo partly specified) (Ac-W[ξIva]Q[Aib][aIle][Thr(3ξ)][Aib]L[Aib]PQ[Aib][X8]-X9)	-16.8% [at 6.55 µM]
OC[C@H]1O[C@@H](OCCc2ccccc2)[C@H](O[C@@H]2OC[C@@H](O)[C@H](O)[C@H]2O)[C@@H](O)[C@@H]1O	-2.5% [at 25.3 µM]
CC1=CC23[C@H](C=C(C(=O)O)[C@@H]2COC(=O)[C@]3(O)CO)[C@@H]1C (stereo partly specified)	-11.3%
CC(C)(C)NS(=O)(=O)c1ccc(-c2ccc3[nH]nc(N)c3c2)cc1	-1.83%
C[C@@H]1C[C@@H](O)[C@@]23CO[C@]2(CO)CCC[C@@H]3[C@@]12C[C@@H](c1ccoc1)OC2=O	-4.82% [at 38.5 µM]
COc1cccc(CN(C(=O)CC(C)(C)C)C2CC(C(=O)N3CCNCC3)N(Cc3ccc4c(c3)OCO4)C2)c1 (stereo unspecified)	2.78%
C=C1CC23CC1CCC2C12OC(=O)C(C)(C(O)CC1O)C2C3C(=O)O (stereo unspecified)	7.27% [at 38.5 µM]

Structure (SMILES)	activity change, negative = cytotoxicity
COc1ccc(C2C(C(=O)O)C(C(=O)O)C2c2ccc(OC)cc2O[C@@H]2O[C@H](CO)[C@@H](O)[C@H](O)[C@H]2O)c(O[C@@H]2O[C@H](CO)[C@@H](O)[C@H](O)[C@H]2O)c1 (stereo partly specified)	-6.74% [at 25.3 µM]
CC1OC(OC2C(OC3C(O[C@H]4CC[C@@]5(C)C(CC[C@]6(C)C5C(=O)CC5=C7CC(C)(C)CC(O)[C@]7(C)CC[C@]56C)C4(C)C)OC(C(=O)O)C(O)C3O)OCC(O)C2O)C(O)C(O)C1O (stereo partly specified)	4.68% [at 11.6 µM]
CN1CCN(c2nc(-c3ccc(C(=O)NC4(C(=O)NCC#N)CCCCC4)cc3)cs2)CC1	4.19%
C[C@H]1/C=C/C=C/C=C/C=C/C=C/[C@@H](O)[C@H](C(=O)O)[C@H](O)C[C@H](O)CCC[C@H](O)C[C@H](O)C[C@H](O)[C@@H](C)C(=O)O[C@@H]1C	-0.403% [at 25.3 µM]
COc1cc(Nc2nc3c(s2)CCCC3c2ccccc2)ccc1-n1cnc(C)c1 (stereo unspecified)	9.24% [at 11.6 µM]
CCCO[C@@H]1O[C@H](CO)[C@@H](O)[C@H](O)[C@H]1O[C@@H]1OC[C@@H](O)[C@H](O)[C@H]1O	3.51% [at 38.5 µM]
O=C(C[C@@H]1C(C(=O)O)=CO[C@@H](O[C@@H]2O[C@H](CO)[C@@H](O)[C@H](O)[C@H]2O)/C1=C\CO)OCCc1ccc(O)cc1	3.54% [at 25.3 µM]
CC(C)(CC(=O)N1CCCC1)NCC(=O)N1C[C@@H](F)C[C@H]1C#N	-0.249%
CC1(C)CC[C@]2(C(=O)O)[C@H](O)C[C@]3(C)C(=CCC4[C@@]5(C)CC[C@H](O[C@@H]6OC[C@@H](O)[C@H](O)[C@H]6O)[C@@](C)(C(=O)O)C5CC[C@]43C)[C@@H]2C1 (stereo partly specified)	3.61% [at 25.3 µM]
CN1CCc2cc(Cl)c(O)cc2[C@@H](c2cccc3c2OCC3)C1	-0.26%
CCc1nnc(NS(=O)(=O)c2ccc(NC(=S)NC(=O)/C=C/c3ccc(F)cc3)cc2)s1	4.33%
COc1c2cc(c(O)c1OC)CCCCC(O)CCc1ccc(O)c-2c1 (stereo unspecified)	-0.0871% [at 38.5 µM]
C/C(=C\C1CCC(C)C2CCC3(C)OC123)C(=O)O (stereo unspecified)	18.2%
CCCC/C=C\CCCCCc1cc(=O)c2ccccc2n1C	12% [at 38.5 µM]
CC1OC(O[C@@H]2[C@@H](O)[C@H](OC(=O)[C@]34CCC(C)(C)C[C@H]3C3=CCC5[C@@]6(C)CC[C@H](O[C@@H]7O[C@H](C(=O)O)[C@@H](O)[C@H](O[C@@H]8OC[C@@H](O)[C@H](O)[C@H]8O)[C@H]7O[C@@H]7O[C@H](CO)[C@H](O)[C@H](O)[C@H]7O)[C@@](C)(C=O)C6CC[C@@]5(C)[C@]3(C)C[C@H]4O)O[C@H](C)[C@@H]2OC2OC(C)C(OC3OCC(O)C(O)C3O)C(O)C2O)C(O)C(O)C1O (stereo partly specified)	5.64% [at 6.55 µM]
COc1ccnc(CCc2nc3ncccc3[nH]2)c1	0.942%
CCC(C)C(=O)O[C@H]1C[C@](C)(O)[C@]23OC(C)(C)[C@H](C[C@H](OC(=O)c4ccccc4)[C@]2(COC(C)=O)[C@H]1OC(=O)C(C)CC)[C@H]3OC(C)=O (stereo partly specified)	4.99% [at 25.3 µM]
C[C@@H]1O[C@@H](O[C@H]2[C@@H]3C=CO[C@@H](O[C@@H]4O[C@H](CO)[C@@H](O)[C@H](O)[C@H]4O)[C@@H]3[C@@]3(CO)O[C@@H]23)[C@H](OC(=O)/C=C/c2ccc(O)cc2)[C@H](O)[C@H]1O	6.13% [at 25.3 µM]
CC(=O)c1ccc(O[C@@H]2O[C@H](CO[C@@H]3OC[C@@H](O)[C@H](O)[C@H]3O)[C@@H](O)[C@H](O)[C@H]2O)cc1	9.92% [at 25.3 µM]
